Assay outcomes from PubChem BioAssay.
Shown are actives, neighbours in structure and some others; about 4.1% of the full set was active somewhere.
PfM18AAP inh: PfM18AAP inhibitors, malaria aminopeptidase, primary screen, biochemical, QFRET, recombinant enzyme; H-Glu-NHMec fluorogenic cleavage; inhibition, % at 7.35 µM; 290,000 tested, 1.2% active; AID 1822, 2009;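 active = inhibition above the campaign mean inhibition over all tested compounds plus 3 SD, cut at about 28% in these data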;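 also: 0% = plate median of test compound wells and 100% = 2 mM ZnCl2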
PolyA inhibitor: polyadenylation inhibitors in yeast reporter cells, primary screen, luminescence, S. cerevisiae | AID 1875, 2009 | S. cerevisiae SKY197-pL101 polyadenylation reporter, beta-gal luminescence; efflux-impaired pdr1/pdr3 knockout yeast; score 100 = 6 SD above DMSO | activity score, % at 12 µM | 300,000 tested, 0.02% active;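 active = lowest replicate activity score at least 50, where 100 means six control SD above control mean; inconclusive = lowest score under 50 but half or more replicates reach 50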;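 also: yeast exposed to compound for 9 h at 30 °C; higher score means more reporter readthrough which indicates perturbed polyadenylation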
CaV13 ICDI inh: Primary screen for inhibitors of IQ motif and Ca2+-dependent inactivation inhibitor domain binding in CACNA1D, Förster resonance energy transfer in living cells, …; HEK cells, CFP/YFP FRET ICDI-IQ, plate reader, 10 min; percent FRET-ratio fall versus neutral wells; inhibition, % at 12.3 µM; 340,000 tested, 0.098% active;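 active = mean replicate inhibition of at least 30% and at least 1% of replicates passing that level; inconclusive = only one of the two criteria is met; inactive = neither criterion is met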;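 also: 0% = median of the neutral control wells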
ALR H2O2 inh: inhibitors of human ALR sulfhydryl oxidase, primary screen, biochemical, H2O2 detection, HRP-luminol luminescence, single point; FAD-linked sulfhydryl oxidase ALR (Homo sapiens), P55789; purified ALR, DTT oxidation; inhibition, % (concentration not given with the values); 290,000 tested, 3.8% active;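 active = mean replicate inhibition above about 79%, with every replicate also reaching it, limit read from the data; inconclusive = only one of the two criteria met; inactive = mean below limit and not every replicate reaching it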
IDE act: human IDE activators in live cells, primary screen, fluorescence polarization, HEK cells, FAbeta-B substrate | Insulin-degrading enzyme (Homo sapiens), P14735 | FAbeta-B cleavage; 0% vehicle, 100% cell-free pure enzyme wells | activation, % at 5.96 µM | 340,000 tested, 0.073% active;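 active = activation above the mean of all tested compounds plus 3 SD, set per screening campaign, cut at about 17% in these data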
IDE inh: human IDE inhibitors in live cells, primary screen, fluorescence polarization, HEK cells, FAbetaB substrate. Insulin-degrading enzyme (Homo sapiens), P14735. FAbetaB cleavage. inhibition, % at 5.59 µM. 320,000 tested, 0.41% active;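 active = percent inhibition above the average of all tested compounds plus 3 SD, set per screening campaign, cut at about 16% in these data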;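 also: IDE supplied by intact live HEK cells; FP after avidin binding of uncleaved biotin substrate so inhibition keeps polarization high; 0% = DMSO wells and 100% = 60 µM reference IDE inhibitor Ii1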
The depositor's hits bear a star.

Results for Cc1ncsc1CCC(=O)N1CCCC(Nc2ccc(C(C)C)cc2)C1 (stereo unspecified) ?
PfM18AAP inh: -3; PolyA inhibitor: 2; ALR H2O2 inh: 86*; IDE act: 1; IDE inh: 3

Results for Cn1c(CCNC(=O)OC(C)(C)C)n[nH]c1=S ?
PfM18AAP inh: 2; PolyA inhibitor: 13; CaV13 ICDI inh: -2; ALR H2O2 inh: 95*; IDE act: 6; IDE inh: -6

Results for CCn1c(=O)n(CC)c2cc(N3CCCC3)c(NC(=O)c3ccc(C)cc3)cc21 ?
PfM18AAP inh: 28*; PolyA inhibitor: 4; CaV13 ICDI inh: -2; ALR H2O2 inh: 99*; IDE act: 5; IDE inh: 3

How did COc1ccc(NC(=S)NCCc2ccccc2)c(C)c1 do in these assays?
PfM18AAP inh: -2; PolyA inhibitor: -9; CaV13 ICDI inh: -6; ALR H2O2 inh: -10; IDE act: -3; IDE inh: 1

What do the screens show for `Clc1c(CSc2nc3ccccc3o2)nc2sccn12`?
PfM18AAP inh: 15; PolyA inhibitor: -26; CaV13 ICDI inh: -9; ALR H2O2 inh: 40; IDE act: 0; IDE inh: -1

Results for Cc1nnc(NC(=O)CSc2nnc(CNC(=O)c3ccccc3)o2)s1 ?
PfM18AAP inh: 24; PolyA inhibitor: -5; CaV13 ICDI inh: -6; ALR H2O2 inh: 57; IDE act: -2; IDE inh: 3

What do the screens show for `CC(=O)Nc1ccc(S(=O)(=O)N2CCN=C2SCc2ccc([N+](=O)[O-])cc2)cc1`?
PfM18AAP inh: 2; PolyA inhibitor: 18; ALR H2O2 inh: 99*; IDE act: 2; IDE inh: -1

What do the screens show for `COCCSc1ccccc1C(=O)N1CCN(Cc2ccccc2)CC1`?
PfM18AAP inh: -4; PolyA inhibitor: -4; CaV13 ICDI inh: -3; ALR H2O2 inh: -2; IDE act: -4; IDE inh: 0

How did COc1ccc(-n2c(O)c(C=Nc3ccccc3)c3ccccc3c2=O)cc1OC do in these assays?
PfM18AAP inh: -1; PolyA inhibitor: -4; CaV13 ICDI inh: -8; IDE act: 4; IDE inh: 1

Results for O=C1OC(/C(=C\Nc2cc(Cl)ccc2O)[N+](=O)[O-])c2ccccc21 (stereo unspecified) ?
PfM18AAP inh: 41*; PolyA inhibitor: -4; CaV13 ICDI inh: -4; ALR H2O2 inh: 39; IDE act: -2; IDE inh: -1

What do the screens show for `O=C(NCCOc1ccccc1F)c1cccc(S(=O)(=O)N2CCN(c3ccccc3)CC2)c1`?
PolyA inhibitor: -7; CaV13 ICDI inh: -6; ALR H2O2 inh: 2; IDE act: 3; IDE inh: 7

What do the screens show for `CC(C)N1CCc2c(sc(NC(=O)c3nc4ccccc4s3)c2C(N)=O)C1`?
PfM18AAP inh: 8; PolyA inhibitor: -7; CaV13 ICDI inh: -63; ALR H2O2 inh: 35; IDE act: 3; IDE inh: 13

How did O=C(O)c1ccc(N2N=C(c3ccccc3)CC2c2ccccc2)cc1 (stereo unspecified) do in these assays?
PfM18AAP inh: -1; PolyA inhibitor: -22; CaV13 ICDI inh: 115*; ALR H2O2 inh: 92*; IDE act: 3; IDE inh: 3

Results for COc1cc(/C=N/NC(=O)/C(=C/c2ccccc2)CCO)ccc1O ?
PfM18AAP inh: 5; PolyA inhibitor: 5; CaV13 ICDI inh: -5; ALR H2O2 inh: 99*; IDE act: 3; IDE inh: -1

How did C=CCN(C(=O)c1csnn1)C(C(=O)NC1CCCCC1)c1ccc(F)cc1 (stereo unspecified) do in these assays?
PfM18AAP inh: 3; PolyA inhibitor: 2; CaV13 ICDI inh: -3; IDE act: 4; IDE inh: 4

Results for O=C(NO)c1ccc(OC(F)F)cc1 ?
PfM18AAP inh: 10; PolyA inhibitor: -1; CaV13 ICDI inh: -5; ALR H2O2 inh: 99*; IDE act: -5; IDE inh: 5

What do the screens show for `CSc1ccc(SC2CN(Cc3ccc(C)cc3)S(=O)(=O)C2)cc1` (stereo unspecified)?
CaV13 ICDI inh: -5

How did COc1cccc(C2C(C(=O)c3cc4ccccc4o3)=C(O)C(=O)N2c2cc(C)on2)c1 (stereo unspecified) do in these assays?
PfM18AAP inh: 15; PolyA inhibitor: -20; CaV13 ICDI inh: -5; ALR H2O2 inh: 98*; IDE act: -3; IDE inh: 5

Results for Cc1c(CCO)c(=O)n2n1CCCC2 ?
CaV13 ICDI inh: -6; IDE act: 1

Results for CCN(CC)c1ncnc2c1ncn2[C@H]1CN(Cc2ccccc2)C[C@@H](COC(C)=O)O1 ?
CaV13 ICDI inh: -10

What do the screens show for `CSCc1ccc(C(=O)NCc2ccc(F)cc2)cc1`?
PfM18AAP inh: 1; PolyA inhibitor: -15; CaV13 ICDI inh: -3; ALR H2O2 inh: 98*; IDE act: 4; IDE inh: 2

How did CC(=O)N1CCc2c(sc(NC(=O)Cc3ccc(F)cc3)c2C#N)C1 do in these assays?
PfM18AAP inh: 1; PolyA inhibitor: 3; CaV13 ICDI inh: -4; ALR H2O2 inh: -3; IDE act: 4; IDE inh: -3

Results for COc1ccccc1C1CC(=O)Oc2cc(OC)c(OC)c(OC)c21 (stereo unspecified) ?
CaV13 ICDI inh: -5; IDE act: 5

Results for O=C(O)c1ccc(/C=N/N2CCN(c3ccccc3)CC2)cc1 ?
PfM18AAP inh: -5; PolyA inhibitor: 7; CaV13 ICDI inh: -2; ALR H2O2 inh: 34; IDE act: 5

What do the screens show for `COc1ccc(NC2CCCN(C(=O)CN3C(=O)c4ccccc4C3=O)C2)cc1OC` (stereo unspecified)?
PfM18AAP inh: 7; PolyA inhibitor: -6; CaV13 ICDI inh: -3; ALR H2O2 inh: 98*; IDE act: 3; IDE inh: 5

Results for N#C/C(=C/c1cccc([N+](=O)[O-])c1)C(=O)Nc1ccccc1O ?
PfM18AAP inh: 5; PolyA inhibitor: 7; CaV13 ICDI inh: -8; ALR H2O2 inh: 96*; IDE act: 3; IDE inh: -1

What do the screens show for `C[C@]12CC(O)C3C(CCC4=CC(=O)CC[C@@]43C)C1CCC2c1csc(-c2ccccc2)n1` (stereo partly specified)?
PfM18AAP inh: -4; PolyA inhibitor: 8; CaV13 ICDI inh: -5; ALR H2O2 inh: -1; IDE act: 2; IDE inh: -1

How did CC(C)(C)c1ccc(OCCC(=O)Nc2ccc(N3CCOCC3)cc2N2CCOCC2)cc1 do in these assays?
PolyA inhibitor: -8; CaV13 ICDI inh: -7; ALR H2O2 inh: 9; IDE act: 2; IDE inh: 0
